Measured values as given in PubChem BioAssay AID686970 (National Center for Advancing Translational Sciences (NCATS), 2013).
Among all 360,000 compounds or so, about 6,000 (1.7%) were called active. Inconclusive results (about 8%) are left out. Calls come from the whole dose curve; as a rule, active = well fitted cell-killing curve with a large enough effect; inconclusive = small, poorly fitted or top-dose-only effect, or effect the other way; inactive = flat fitted curve, though single readings scatter. For the sample, actives were picked, then their nearest neighbours and some compounds at random.

assay: qHTS for induction of synthetic lethality in tumor cells producing 2HG: qHTS for the HT-1080-NT fibrosarcoma cell line; settings: HT-1080-NT fibrosarcoma viability, CellTiter-Glo ATP luminescence, 48 h; series mostly up to 46.1 µM; activity, negative = less viability: at the top concentration; note: nearly all actives have a fitted effect of over 55% in size
From the text: Unbiased genomic sequencing for 22 glioma genomes found recurrent mutation of IDH1 on chromosome 2q33, a gene encoding the cytosolic isoform of IDH1 associated with the tricarboxylic acid cycle (TCA) that catalyzes the oxidative decarboxylation of isocitrate, yielding alpha-ketoglutarate and CO2 via NADP+ to NADPH conversion. Subsequent studies confirmed the recurrent IDH mutations in up to 70% of secondary gliomas and in 10% of AML cases. In addition, the somatic mutation of cancer-associated IDH1 is a point mutation resulting in various amino-acid substituents at Arginine132 (IDH1 R132), a key residue found in the enzyme's active site that when mutated, results in the loss-of-function in metabolizing isocitrate but confers a gain-of-function to produce the oncometabolite 2-hydroxyglutarate (2HG). This in effect defines IDH1 as an oncogene and provides an extraordinary opportunity to discover chemical probes against mutant IDH1 that may translate into much needed new therapies for glioma and AML patients.
This assay aims to perform a synthetic lethal screen for chemical probes specific for 2HG-producing tumor cells using matched paired cell lines (1) HT-1080-NT fibrosarcoma cell line that overproduces 2HG and (2) HT-1080-IDH1KD cell line which has IDH1 expression knocked-down. Desirable compounds are toxic to the NT fibrosarcoma cells but not to the IDH1KD cell line. The data in this AID corresponds to the results of the qHTS against the HT-1080-NT fibrosarcoma cell line.
[1] Dang L, Jin S, Su SM. IDH mutations in glioma and acute myeloid leukemia. Trends of Mol Med. 2010; 16(9): 387-97.
[2] Dang L et al. Cancer-associated IDH1 mutations produce 2-hydroxyglutarate. Nature. 2010; 465(7300):966.
NIH Molecular Libraries Probe Production Centers Network [MLPCN]
NIH Chemical Genomics Center [NCGC]
Assay Submitter (PI): Lenny Dang Ph.D., Agios Pharmaceuticals
Suspensions of trypsinized HT-1080-NT cells were dispensed into white, tissue culture-treated, solid 1536-well plates at 5uL/well (750 cells/well final concentration) in RPMI medium supplemented with 5% FBS. Plates were incubated at 37 degrees C for 2 hours, after which 23 nL of compounds or DMSO were delivered to each well using a pin tool. Plates were then incubated at 37 degrees C for an additional 48 hours. CellTiter-Glo viability reagent (Promega) was dispensed into wells (2.5uL/well) and incubated at room temperature for 10 minutes. The plates were measured on a PerkinElmer ViewLux plate reader for luminescent signal (clear filter, 1 sec exp). DMSO-treated control wells and media-only (no cells) control wells were used to normalize %Activity of identified toxic compounds; DMSO-treated wells corresponded to 0%Activity (100% viability), while media-only controls were used to normalize 100%Activity (0% viability).
Concentration-response curves were fitted to the signals arising from the resulting luminescence. The concentration-effect curves were then classified based on curve quality (r2), response magnitude and degree of measured activity, and compounds were subsequently categorized based on their curve class.
Potency is the fitted concentration of half-maximal effect.

Row | Compound | activity, negative = less viability | Potency
1 | Cc1ccc(Oc2ccc3c(c2)C(=O)N(c2cccc4cccnc24)C3=O)cc1 | 0.506% (inactive) | 
2 | O=C(O)C1CCCN1c1nc(Cl)ccc1[N+](=O)[O-] (stereo unspecified) | 2.51% (inactive) | 
3 | COc1ccc(C=C2CCC3C(CCCC34OCCO4)C2=O)cc1 (stereo unspecified) | -2.47% (inactive) | 
4 | COc1ccc(C(=O)C2CCCN(Cc3cccn3-c3ccccn3)C2)c(C)c1 (stereo unspecified) |  | 8.2 µM (active)
5 | Cc1ccc([C@@H]2CC(=O)[C@@H]3CN(S(=O)(=O)c4ccc(C)cc4)[C@H](c4ccccc4F)C[C@@H]3N2S(=O)(=O)c2ccc(Cl)cc2)cc1 | 19.9% (inactive) | 
6 | NC(=O)CSc1nnc(-c2cccc(S(=O)(=O)N3CCOCC3)c2)o1 | 0.364% (inactive) | 
7 | CCC1(CC)Cc2ccccc2-c2nc(CCl)[nH]c(=O)c21 | -27.6% (inactive) | 
8 | O=C(O)c1ccc(NC(=O)c2cn(-c3ccccc3)nc2-c2ccc(Cl)cc2)cc1 |  | 9.2 µM (active)
9 | OC[C@@H]1CN(Cc2ccc(Cl)cc2)C[C@H](n2cnc3c(NCc4ccncc4)ncnc32)O1 | -7.01% (inactive) | 
10 | CC1(c2cccc(Br)c2)NC(=O)N(CC(=O)NCCC2=CCCCC2)C1=O (stereo unspecified) | -1.7% (inactive) | 
11 | CCOC(=O)N1CCN(S(=O)(=O)c2ccc(C(=O)Nc3ccc(F)cc3F)cc2)CC1 |  | 1.78 µM (active)
12 | O=C(COC(=O)CCc1c[nH]c(=O)[nH]1)Nc1ccccc1Cl | 16.6% (inactive) | 
13 | COc1ccccc1-n1nnnc1S(=O)(=O)Cc1ccc(Cl)cc1 |  | 20.6 µM (active)
14 | Oc1c(C(c2ccccn2)N2CCOCC2)ccc2cccnc12 (stereo unspecified) |  | 0.355 µM (active)
15 | Cc1oc2c(F)c(F)c(F)c(F)c2c1S(=O)(=O)Nc1cccc(C(F)(F)F)c1 |  | 3.26 µM (active)
16 | CCOC(=O)[C@]12CCCC=C1N(CCC1=CCCCC1)C(=O)[C@H](CC(=O)N1CCSCC1)C2 | 0% (inactive) | 
17 | Clc1ccccc1Nc1nc(NCc2cccs2)nc2ccsc12 | 6.31% (inactive) | 
18 | CCCC(=O)Nc1nc2ccc(NC(=O)c3c(F)c(F)c(OC)c(F)c3F)cc2s1 |  | 1.03 µM (active)
19 | COc1cccc(CNc2nc(NCc3cccs3)nc3ccsc23)c1 |  | 18.4 µM (active)
20 | CCCCCCCN=C(C)c1ccccc1O | 19.4% (inactive) | 
21 | COc1cccc(CNC(=O)CN2C(=O)NC(Cc3ccccc3)(c3ccccc3)C2=O)c1 (stereo unspecified) | 4.29% (inactive) | 
22 | COC(=O)c1sc(-c2ccc(C(C)(C)C)cc2)cc1NC(=O)/C=C/C(=O)O |  | 11.6 µM (active)

Row | Compound | activity, negative = less viability | Potency
23 | COC(=O)[C@]12CCCCC=C1N(Cc1cccc3ccccc13)C(=O)[C@H](CC(=O)N1CCOCC1)C2 | -14.1% (inactive) | 
24 | COc1ccc(Cl)cc1NC(=O)CN(C)C(=O)c1cn(-c2ccccc2)nc1-c1cccs1 | 2.6% (inactive) | 
25 | CCC(C)N(C(=O)CSc1nnnn1-c1ccccc1OC)C1CCS(=O)(=O)C1 (stereo unspecified) | -3.07% [at 9.24 µM] (inactive) | 
26 | COCCCn1cc(CN2CC(N(C)C)CS2(=O)=O)nn1 (stereo unspecified) | 23.5% (inactive) | 
27 | O=C1[C@H]2[C@@H](c3ccc(C(F)(F)F)cc3)N[C@]3(CCCN(Cc4ccc(Cl)cc4)C3=O)[C@H]2C(=O)N1Cc1ccccc1 | -17.1% (inactive) | 
28 | N#Cc1c(NC(=O)C2CCCO2)sc2c1CCCCC2 (stereo unspecified) | -5.07% (inactive) | 
29 | O=C(NC1CCCCC1)C(c1cc2ccccc2o1)n1c(=O)c(-c2ccco2)nc2ccccc21 (stereo unspecified) | -11.5% (inactive) | 
30 | COc1cccc(CNC(=O)[C@@H]2CCCN2C(=O)[C@@H]2CCCN2C(=O)c2ccccc2)c1 | 10.9% (inactive) | 
31 | COc1ccc(NC(=S)NCc2cccs2)c(OC)c1 | 7.46% (inactive) | 
32 | COc1cc(OC)cc(C(=O)N[C@H](C(=O)NNC(=O)c2ccc(Br)cc2)C(C)C)c1 | -0.305% (inactive) | 
33 | Cc1ccccc1NC(=O)Cc1nc(COC(=O)c2ccc(C(F)(F)F)cc2)cs1 | -8.34% (inactive) | 
34 | COc1ccc(CNC(=O)C2CCCC2)cc1 | 14.5% (inactive) | 
35 | Cc1cc(C)c2nc(N(CCN(C)C)C(=O)/C=C/c3cccs3)sc2c1 | 0.0633% (inactive) | 
36 | O=C(NCc1cccc(C(F)(F)F)c1)c1ccc2sc(COCCO)nc2c1 | 0.384% (inactive) | 
37 | CCOC(=O)N1C(=O)C[C@](Sc2ccc(C)cc2)(C(=O)OC)[C@H]1c1ccccc1 | 0.0371% (inactive) | 
38 | CN(c1ccccc1)S(=O)(=O)c1ccc(Cl)c(C(=O)NCCc2c[nH]c3ccccc23)c1 | -7.85% (inactive) | 
39 | O=S(=O)(Nc1ccc(O)c2ccccc12)c1ccc(OC(F)(F)F)cc1 |  | 23.1 µM (active)
40 | COc1ccc(C2=Nc3ccccc3NC(=O)C2N(C(=O)c2cc3ccccc3[nH]2)c2ccccc2)cc1 (stereo unspecified) | -15.6% (inactive) | 
41 | CC1(C(=O)NS(=O)(=O)c2cccc(F)c2)CCN1C(=O)Cc1cc(F)ccc1F (stereo unspecified) | 27.2% (inactive) | 
42 | Cc1onc(-c2c(Cl)cccc2Cl)c1C(=O)c1c[nH]c(C(=O)NC2CC2)c1 | -5.57% (inactive) | 
43 | COc1cccc(NC(=O)C2(C)CCN2C(=O)CCC2CCCC2)c1 (stereo unspecified) | 6.2% (inactive) | 
44 | O=C(CSc1ccccc1)Nc1nnc(/C=C/c2ccccc2)s1 |  | 23.1 µM (active)

Row | Compound | activity, negative = less viability | Potency
45 | COc1ccc([C@H]2C[C@@H](n3cc(COC(=O)c4ccccc4)nn3)[C@H](O)CN2C(=O)c2cccs2)cc1 | -16.2% (inactive) | 
46 | C#CCOCCOCCOCCNc1nc(N2CCN(C(=O)CCCCCCCCCCNC(=O)[C@H]([C@@H](C)CC)n3cc(CCCCN=C(N)N)nn3)CC2)nc(N2CCN(C(=O)CCCCCCCCCCNC(=O)[C@H](CO)n3cc(CCCSC)nn3)CC2)n1 |  | 23.1 µM (active)
47 | Cc1ccc(S(=O)(=O)N2[C@@H](Cc3ccccc3)CO[C@H]2CC(=O)OCc2ccccc2)cc1 | -7.46% (inactive) | 
48 | C(=C\c1ccccc1)/CSc1nnc(-c2cccnc2)n1Cc1ccco1 | 2.54% (inactive) | 
49 | CCc1nc2ccc(C(=O)N(C)Cc3ccco3)cn2c1N(C)C(=O)Cc1ccccc1 | 12.2% (inactive) | 
50 | CCOC(=O)c1ccccc1OC(=O)Oc1ccccc1C(=O)OCC | -20.1% (inactive) | 
51 | O=[N+]([O-])c1ccc(N2CCOCC2)cc1 | -6.24% (inactive) | 
52 | CCN(CCCCOC(=O)c1ccc(OC)c(OC)c1)C(C)Cc1ccc(OC)cc1 (stereo unspecified) |  | 18.4 µM (active)
53 | COCCNC(=O)c1ccc(Cn2c(SCC(=O)NCC3CCCO3)nc3ccc(Br)cc3c2=O)cc1 (stereo unspecified) | -9.16% (inactive) | 
54 | O=C(Nc1ccc(Cl)cc1)c1csc([C@@H]2O[C@H](CO)[C@H](O)[C@H](O)[C@H]2O)n1 | 5.67% (inactive) | 
55 | COC(=O)c1ccc2nc(C3CCCCC3)c(Cc3cccc(F)c3)n2c1 | -0.226% (inactive) | 
56 | COc1cc(SC#N)ccc1N=Cc1c(C)[nH]n(-c2ccc(C)cc2)c1=O |  | 25.9 µM (active)
57 | CCCC(=O)N1CCC1(C)C(=O)NCc1ccc(SC)cc1 (stereo unspecified) | 0.58% (inactive) | 
58 | COc1ccc(C(=O)NCC2CCCO2)cc1S(=O)(=O)NCc1ccc(Cl)cc1 (stereo unspecified) | 0.0669% (inactive) | 
59 | Cc1cc(C)c(-c2c(O)c3ccccc3n(C)c2=O)c(C)c1 | 7.51% (inactive) | 
60 | COc1ccccc1N1CC(C(=O)Nc2ccc(S(=O)(=O)N3CCOCC3)cc2)CC1=O (stereo unspecified) | 11.5% (inactive) | 
61 | CC1CN(C(=O)c2cccc(NS(=O)(=O)c3ccc(Br)cc3)c2)CC(C)O1 (stereo unspecified) | -3.46% (inactive) | 
62 | Cc1sc2nc(-c3ccccc3F)oc(=O)c2c1C | 1.74% (inactive) | 
63 | COCCNc1nc(NCc2ccc(NC(C)=O)cc2)c2sccc2n1 | 21.7% (inactive) | 
64 | O=C1c2ccccc2-c2ccccc2NC1O (stereo unspecified) | 4.51% (inactive) | 
65 | Cc1ccc(Cc2c(-c3ccc(Cl)cc3)nc3c4ccccc4ccn23)cc1 | -19% (inactive) | 
66 | COc1ccc(Cc2nnc(NC(=O)Cc3cccs3)s2)cc1 | -7.23% (inactive) | 
